The source made the active and inactive calls.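 The calls were made as follows, unless noted: active = inhibition at or above 50% at 10 µM; inactive = inhibition below 50%.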
Target: Alpha-2C adrenergic receptor (Homo sapiens) (UniProt P18825)
Assay: modulators of alpha2C/GIRK thallium flux, primary screen, cell-based, HEK293 alpha2C/GIRK1/2 (AID 624;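 active = fluorescence slope after compound addition differing from the mean of all screened samples at 99.7% confidence, in either direction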;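 also: slope of fluorescence ratio to pre-addition baseline per second over 15 to 24 s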)
Details: thallium flux BTC fluorescence, at 10 µM, actives lie on both sides

Alpha-2C adrenergic receptor (Homo sapiens), sequence (P18825 whole entry, looked up): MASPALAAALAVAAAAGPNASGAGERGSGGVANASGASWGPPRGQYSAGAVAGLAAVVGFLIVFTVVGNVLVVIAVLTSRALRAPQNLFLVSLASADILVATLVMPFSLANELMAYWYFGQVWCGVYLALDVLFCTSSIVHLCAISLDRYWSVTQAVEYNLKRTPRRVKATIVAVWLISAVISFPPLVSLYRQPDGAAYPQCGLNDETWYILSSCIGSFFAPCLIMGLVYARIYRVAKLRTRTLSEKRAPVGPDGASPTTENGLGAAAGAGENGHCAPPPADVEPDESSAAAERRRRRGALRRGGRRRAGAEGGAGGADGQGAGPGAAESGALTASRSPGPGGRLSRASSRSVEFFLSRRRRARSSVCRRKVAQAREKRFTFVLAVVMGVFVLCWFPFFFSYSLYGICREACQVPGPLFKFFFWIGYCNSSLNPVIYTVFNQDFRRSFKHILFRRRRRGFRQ

slope, inactive:
CCc1nc(NCCCN2CCOCC2)c2oc3ccccc3c2n1 0.00535
CCOC(=O)N1CCN(C(=O)CSc2cc(C)nc3c(-c4ccccc4OC)c(C)nn23)CC1 0.00377
O=C1c2ccccc2C(=O)N1CNc1ccccc1 0.00312
CC(C)(C)OC(=O)N1CC=C2C(C#N)=C(N)C(C#N)(C#N)C(c3cccs3)C2C1 (stereo not given) 0.00419
CCOC(=O)Nc1cc(OC)c(OC)cc1Cc1nccc2cc(OC)c(OC)cc12 0.00447
Cc1cc(=O)n2nc(-c3ccccc3)sc2n1 0.00585
COc1cccc(C2CC(=O)Nc3c2c(=O)n(C)c(=O)n3C)c1OC (stereo not given) 0.00679
CCOC(=O)N1CCN(c2c(N3CCc4ccccc4C3)c(=O)c2=O)CC1 0.00721
COC(=O)Cc1c(C)c2ccc(OCC(=O)N3CCOCC3)cc2oc1=O 0.00545
Cc1cccc(OCC(=O)N(Cc2cccs2)C2CCS(=O)(=O)C2)c1C (stereo not given) 0.00768
CN(C)S(=O)(=O)c1ccc(/C(O)=C2/C(=O)C(=O)N(CCN3CCCCC3)C2c2cccnc2)cc1 (stereo not given) 0.00576
CCOC(=O)c1sc2nc(NC(=O)C3CCCCC3)sc2c1C 0.00612
O=P1(O)C=C(c2ccccc2)NC(c2ccccc2)=C1 0.00466
CC1(C)NC(=O)N(CCOc2cccc(Cl)c2Cl)C1=O 0.00521
Cn1c(=O)c2c(nc(CN3CCCCC3)n2CCc2ccccc2)n(C)c1=O 0.00323
CS(=O)(=O)N1CCN(c2ccccc2NC(=O)c2ccc(-c3ccc(Cl)cc3Cl)o2)CC1 0.00896
CCOc1cc2[nH]c(=O)n(CCCCC(=O)NCc3ccco3)c(=O)c2cc1OCC 0.00662
O=C(NCc1ccco1)C1(S(=O)(=O)c2ccc(Cl)cc2)CC1 0.00602
O=C(Nn1c(C2CC2)nc2ccccc2c1=O)c1ccco1 0.00689
COCCCN1C(=O)C(=O)/C(=C(/O)c2ccc(OCC(C)C)cc2C)C1c1cccnc1 (stereo not given) 0.00417
CCn1c2ccccc2c2cc(Nc3cc(C)nc4ncnn34)ccc21 0.00558
COc1cc(NC(=O)C2CCCN2S(=O)(=O)c2cccc3cccnc23)cc(OC)c1OC (stereo not given) 0.00756
CCOc1ccc(Cn2nnc(C(=O)NCc3ccc(OC)cc3)c2N)cc1 0.00681
CCOC(=O)c1[nH]c(C)c(C(=O)NCc2ccccn2)c1C 0.00562
COc1ccc2cc(C#N)c(SCC(=O)N3CCCC3)nc2c1 0.00554
Cc1ccccc1Nc1cc2ccccc2c(=O)[nH]1 0.00385
O=C(CNc1ccc(Oc2ccccc2)cc1)N1CCOCC1 0.00652
CCCOC(=O)C1C2C=CC3(CN(c4cccc(Cl)c4)C(=O)C13)O2 (stereo not given) 0.00748
COc1cc(NC(=O)c2cc(CC(C)C)on2)c(OC)cc1Cl 0.00662
O=S(=O)(Nc1ccccn1)c1ccc(Oc2ccccc2)cc1 0.0052
O=C(c1cc2ccccc2oc1=O)N1CCN(c2ccc(N3CCOCC3)nn2)CC1 0.00513
Cc1ccc(-c2nc(CS(=O)CC(=O)NCCN(CC(C)C)CC(C)C)c(C)o2)cc1 (stereo not given) 0.00425
O=c1ccc(S(=O)(=O)N2CCC(Cc3ccccc3)CC2)c[nH]1 0.00726
O=C(NCCC1=CCCCC1)C1CC(=O)N(C2CCCCCC2)C1 (stereo not given) 0.00623
Cc1nn(C(=O)c2ccoc2C)c(N)c1-c1ccccc1 0.007
Cc1nnc(N2C(=O)c3oc4ccccc4c(=O)c3C2c2ccco2)s1 (stereo not given) 0.00589
O=c1[nH]c2sc3c(c2c2nncn12)CCCC3 0.00486
C=COC(=O)CSc1snc(SCC(=O)OC)c1C#N 0.00524
COc1ccc(-n2c(=O)c3c4c(sc3n3c(C)nnc23)CCCC4)cc1 0.00664
CCOC(=O)N1CCC(NC(=O)Cn2ncc3c4ccccc4n(C)c3c2=O)CC1 0.00602

Tested on: not listed separately
Assay: inhibitors of Sendai virus-induced IRF3 signaling, primary screen, TLR/RLR signaling modifier project, cell-based, Sendai virus stimulus, luciferase, 10K MLSCN set (AID 602276);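 also: firefly luciferase from ISG56 promoter only with Renilla not read in this screen; 0% = Sendai virus plus DMSO and 100% = medium plus DMSO without virus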
Details: HEK293 RL24 IRF3 luciferase reporter, at 10 µM, active compounds read high

inhibition, inactive:
CCc1nc(NCCCN2CCOCC2)c2oc3ccccc3c2n1 17.6%
CCOC(=O)N1CCN(C(=O)CSc2cc(C)nc3c(-c4ccccc4OC)c(C)nn23)CC1 -11.1%
O=C1c2ccccc2C(=O)N1CNc1ccccc1 7.68%
CC(C)(C)OC(=O)N1CC=C2C(C#N)=C(N)C(C#N)(C#N)C(c3cccs3)C2C1 (stereo not given) 13.2%
CCOC(=O)Nc1cc(OC)c(OC)cc1Cc1nccc2cc(OC)c(OC)cc12 -7.98%
Cc1cc(=O)n2nc(-c3ccccc3)sc2n1 -17.6%
COc1cccc(C2CC(=O)Nc3c2c(=O)n(C)c(=O)n3C)c1OC (stereo not given) -4.94%
CCOC(=O)N1CCN(c2c(N3CCc4ccccc4C3)c(=O)c2=O)CC1 10.9%
COC(=O)Cc1c(C)c2ccc(OCC(=O)N3CCOCC3)cc2oc1=O 17.8%
Cc1cccc(OCC(=O)N(Cc2cccs2)C2CCS(=O)(=O)C2)c1C (stereo not given) 13.8%
CN(C)S(=O)(=O)c1ccc(/C(O)=C2/C(=O)C(=O)N(CCN3CCCCC3)C2c2cccnc2)cc1 (stereo not given) -17.9%
CCOC(=O)c1sc2nc(NC(=O)C3CCCCC3)sc2c1C -10.3%
O=P1(O)C=C(c2ccccc2)NC(c2ccccc2)=C1 10.1%
CC1(C)NC(=O)N(CCOc2cccc(Cl)c2Cl)C1=O 16.8%
Cn1c(=O)c2c(nc(CN3CCCCC3)n2CCc2ccccc2)n(C)c1=O -6.67%
CS(=O)(=O)N1CCN(c2ccccc2NC(=O)c2ccc(-c3ccc(Cl)cc3Cl)o2)CC1 12%
CCOc1cc2[nH]c(=O)n(CCCCC(=O)NCc3ccco3)c(=O)c2cc1OCC 9.08%
O=C(NCc1ccco1)C1(S(=O)(=O)c2ccc(Cl)cc2)CC1 16.2%
O=C(Nn1c(C2CC2)nc2ccccc2c1=O)c1ccco1 9.09%
COCCCN1C(=O)C(=O)/C(=C(/O)c2ccc(OCC(C)C)cc2C)C1c1cccnc1 (stereo not given) 7.86%
COc1cc(NC(=O)C2CCCN2S(=O)(=O)c2cccc3cccnc23)cc(OC)c1OC (stereo not given) 14.4%
CCOc1ccc(Cn2nnc(C(=O)NCc3ccc(OC)cc3)c2N)cc1 17.5%
CCOC(=O)c1[nH]c(C)c(C(=O)NCc2ccccn2)c1C 17.5%
COc1ccc2cc(C#N)c(SCC(=O)N3CCCC3)nc2c1 -0.637%
Cc1ccccc1Nc1cc2ccccc2c(=O)[nH]1 -7.13%
O=C(CNc1ccc(Oc2ccccc2)cc1)N1CCOCC1 18.1%
CCCOC(=O)C1C2C=CC3(CN(c4cccc(Cl)c4)C(=O)C13)O2 (stereo not given) 12.8%
COc1cc(NC(=O)c2cc(CC(C)C)on2)c(OC)cc1Cl 10.7%
O=S(=O)(Nc1ccccn1)c1ccc(Oc2ccccc2)cc1 16.9%
O=C(c1cc2ccccc2oc1=O)N1CCN(c2ccc(N3CCOCC3)nn2)CC1 -9.88%
Cc1ccc(-c2nc(CS(=O)CC(=O)NCCN(CC(C)C)CC(C)C)c(C)o2)cc1 (stereo not given) 21.1%
O=c1ccc(S(=O)(=O)N2CCC(Cc3ccccc3)CC2)c[nH]1 11.4%
O=C(NCCC1=CCCCC1)C1CC(=O)N(C2CCCCCC2)C1 (stereo not given) 5.65%
Cc1nn(C(=O)c2ccoc2C)c(N)c1-c1ccccc1 -27.9%
Cc1nnc(N2C(=O)c3oc4ccccc4c(=O)c3C2c2ccco2)s1 (stereo not given) 12.3%
O=c1[nH]c2sc3c(c2c2nncn12)CCCC3 7.28%
C=COC(=O)CSc1snc(SCC(=O)OC)c1C#N 15.5%
COc1ccc(-n2c(=O)c3c4c(sc3n3c(C)nnc23)CCCC4)cc1 4.81%
CCOC(=O)N1CCC(NC(=O)Cn2ncc3c4ccccc4n(C)c3c2=O)CC1 14.9%

inhibition, active:
CCn1c2ccccc2c2cc(Nc3cc(C)nc4ncnn34)ccc21 68.5%

Reference: PubChem BioAssay
